The test system of experiment [1] is TRPC4 beta (transient receptor potential cation channel C4), mouse. Nature of the experiment: activators of mouse TRPC4 channel, confirmation, cell-based, Fluo4 calcium, HEK293 TRPC4beta/mu-opioid, duplicates, 10 µM (AID 2426;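 active = fluorescence ratio normalized to control raised more than 50% in primary screen plus both repeat runs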;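 for activation: percent rise of integrated ratio over buffer wells lacking compound which define 0%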). The conditions noted are these: Fluo4 calcium fluorescence, at 10 µM; active compounds read high.
The subject of experiment [2] is transient receptor potential cation channel C4 beta (TRPC4), mouse. In words: activators of mouse TRPC4 channel, confirmation, cell-based, second round, Fluo4, HEK293 TRPC4beta/mu-opioid, 1 µM (AID 2461;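 active = primary screen active and over 50% activation in each of two duplicate runs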). Particulars: Fluo4 calcium fluorescence, at 1 µM; active compounds read high.
Experiment [3] deals with TRPC4 (transient receptor potential cation channel C4 beta), mouse. In words: positive allosteric modulators of mouse TRPC4, confirmation, cell-based, second round, Fluo-4, HEK293 TRPC4beta/mu-opioid, 1 µM (AID 2554;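 active = primary screen hit whose fluorescence ratio, in both repeats, exceeds the weak agonist control mean by 3 SD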). The conditions noted are these: DAMGO EC20, Fluo-4 calcium flux, at 1 µM; active compounds read high.
In experiment [4] the test system is TRPC4 beta (transient receptor potential cation channel C4), mouse. Nature of the experiment: positive allosteric modulators of mouse TRPC4, confirmation, cell-based, Fluo-4, HEK293 TRPC4beta/mu-opioid (AID 2555). Particulars: DAMGO EC20, Fluo-4 calcium flux, at 10 µM; active compounds read high. In general terms: Calcium assays in cells follow changes in intracellular calcium, usually with a dye or a luminescent sensor.

The target of experiment [5] is Short transient receptor potential channel 4 (Mus musculus) (UniProt Q9QUQ5). Nature of the experiment: inhibitors of mouse TRPC4 channel, confirmation, cell-based, Fluo4, HEK293 TRPC4beta/mu-opioid (AID 2636;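 active = calcium signal cut by more than 3 SD below the full-agonist control yet still positive, in both repeats and the earlier primary screen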). Particulars: DAMGO, Fluo4 calcium flux, at 10 µM; active compounds read high.
For experiment [6] the target is unchanged. Nature of the experiment: inhibitors of mouse TRPC4 channel, confirmation, cell-based, second round, Fluo4, HEK293 TRPC4beta/mu-opioid, 1 µM (AID 2637;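 active = calcium signal ratio cut to more than 3 SD under the fully stimulated control mean yet still positive, in both repeats and the primary screen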). The conditions noted are these: Fluo4 calcium flux, DAMGO, at 1 µM; active compounds read high.
Experiment [7] has the same target. Nature of the experiment: mouse TRPC4 channel activators, dose response, cell-based, HEK293 TRPC4/mu-opioid, Fluo-4 calcium (AID 434937;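 active = primary screen activator hit with a dose response curve and TRPC4 channel activation at any tested dose; inactive = no activation, no dose response, or not a primary hit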).
Experiment [8] shares this target. Nature of the experiment: TRPC4 positive allosteric modulators, dose response, cell-based, HEK293 TRPC4/mu-opioid, Fluo-4 calcium, EC20 DAMGO (AID 434941;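 active = earlier screen potentiator hit that boosts the TRPC4 ion channel at some dose, with a dose response; inactive = no potentiation, no dose response, or not a prior hit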;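 note: calcium entry triggered by an EC20 dose of DAMGO at the co-expressed mu-opioid receptor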).
The target is the same in experiment [9]. In words: mouse TRPC4 channel inhibitors, dose response, cell-based, HEK293 TRPC4/mu-opioid, Fluo-4 calcium (AID 434942;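 active = primary screen inhibitor hit that blocks the TRPC4 channel at some tested dose, yielding a dose curve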).
In experiment [10] the target is Short transient receptor potential channel 6 (Mus musculus) (UniProt Q61143). In words: inhibition of mouse TRPC6 channel, confirmation, selectivity assay for TRPC4 inhibitor project, cell-based, HEK293, membrane potential dye, duplicate (AID 434948;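 active = active in primary screen and both duplicates, each dropping signal beyond three positive-control SD with fluorescence still positive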). Particulars: HEK293 TRPC6, membrane potential dye fluorescence, at 10 µM, stimulated with maximal-effect acetylcholine; active compounds read high.

Experiment [11] shares this target. In words: activation of mouse TRPC6 channel, confirmation, selectivity assay for TRPC4 activator project, cell-based, HEK293, membrane potential dye, duplicate (AID 434950;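 active = membrane potential signal rise above negative control mean plus 3 SD in both duplicates, also active in the earlier TRPC4 screen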;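 for activation: 0% = buffer only wells and 100% = acetylcholine maximal-effect wells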). Particulars: HEK293 TRPC6, membrane potential fluorescence, at 10 µM; active compounds read high.
Experiment [12] shares this target. Nature of the experiment: TRPC6 potentiation by TRPC4 potentiator hits, confirmation, selectivity assay for TRPC4 potentiator project, HEK293 cells, membrane potential dye, duplicate (AID 434952;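 active = compound raising the membrane signal above positive-control mean plus 3 SD in both repeats, and a primary screen hit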). Particulars: HEK293 TRPC6, membrane potential dye fluorescence, at 10 µM, maximal acetylcholine added after compound; active compounds read high.
The target in experiment [13] is Short transient receptor potential channel 4 (Mus musculus) (UniProt Q9QUQ5). Nature of the experiment: calcium flux activators in TRPC4/5HT1a cells, counter-screen for TRPC4 activator project, cell-based, second counter screen, HEK293 TRPC4/5HT1a, Fluo-4 (AID 434977;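 active = calcium signal rise above buffer-control mean plus 5 SD in both duplicates, and also a hit in the primary screen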;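 for activation: plate controls were assay buffer for no effect and maximal serotonin response for full effect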). Particulars: Fluo-4 calcium flux, at 10 µM; active compounds read high.
Experiment [14] is described as follows: calcium flux inhibitors in TRPC4/5HT1a cells, confirmation, counter-screen for TRPC4 inhibitor project, cell-based, second counter screen, HEK293 TRPC4/5HT1a, Fluo-4 (AID 434978;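 active = primary screen active whose calcium signal fell more than 3 SD beyond the full-serotonin control mean in both duplicate plates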;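 note: serotonin given first at submaximal then at maximal dose after compound preincubation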). The conditions noted are these: Fluo-4 calcium flux, at 10 µM, serotonin added to trigger calcium flux; active compounds read high.
Experiment [15] has as its system TRPC4 (mouse), co-expressed with 5HT1a in HEK293. In words: calcium flux potentiators in TRPC4/5HT1a cells, confirmation, counter-screen for TRPC4 potentiator project, cell-based, second counter screen, HEK293 TRPC4/5HT1a, Fluo-4 (AID 434979;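 active = signal rise over 3 SD above mean of control wells given weak agonist, in both repeats and first screen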). The conditions noted are these: Fluo-4 calcium flux, at 10 µM, serotonin added at its EC20 dose; active compounds read high.
Experiment [16] in a line: calcium flux activation in mu-opioid HEK293 cells, confirmation, counter-screen for TRPC4 activator project, cell-based, HEK293 mu-opioid receptor line (AID 449723;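 active = hit in primary screen, with calcium signal over 5 SD above buffer well mean in both duplicates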;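 note: counter screen cells carry the mu-opioid receptor alone and lack TRPC4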). The conditions noted are these: Fluo-4 calcium fluorescence, at 10 µM; active compounds read high.
The nature of experiment [17]: calcium flux enhancement in mu-opioid HEK293 cells, confirmation, counter-screen for TRPC4 allosteric potentiator project, cell-based, HEK293 mu-opioid receptor line (AID 449724;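 active = calcium signal rise more than 3 SD above the low-dose agonist control mean, in both duplicate plates and the primary screen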;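 note: HEK293 cells carrying mu-opioid receptor only with no TRPC4 channel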). Particulars: Fluo-4 calcium flux, at 10 µM, compound added before EC20 DAMGO stimulus; active compounds read high.
Experiment [18] can be described thus: nonspecific thallium flux increase in parental CHO-K1, confirmation, counter-screen for KCNQ2 potentiator project, cell-based, FluxOR thallium flux, duplicate (AID 2282;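 active = signal rise of at least 3 SD above the untreated control mean, in both duplicate wells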;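 note: counter screen of KCNQ2 potentiator hits so any rise reflects channel-independent effects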). The conditions noted are these: parental CHO-K1 cells, FluxOR thallium flux fluorescence; at 10 µM; active compounds read high; zero = vehicle mean+3SD, 100% = vehicle-minus-blank window.
Experiment [19] deals with Potassium voltage-gated channel subfamily KQT member 1 (Homo sapiens) (UniProt P51787). In words: human KCNQ1 channel potentiation off-target, confirmation, selectivity assay for KCNQ2 potentiator project, cell-based, CHO, FluxOR thallium flux (AID 2283;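 active = fluorescence ratio rise of at least 3 SD of vehicle wells above their mean, in both replicate wells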;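 note: 0% = vehicle mean plus 3 SD and 100% = vehicle minus unstimulated blank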). Particulars: CHO KCNQ1 stable, FluxOR thallium flux fluorescence; at 10 µM; active compounds read high; beyond 3SD, as % of vehicle-control signal.

The target in experiment [20] is Potassium voltage-gated channel subfamily KQT member 2 (Rattus norvegicus) (UniProt O88943). Nature of the experiment: rat KCNQ2 channel potentiators, confirmation, cell-based, CHO, FluxOR thallium flux, duplicate (AID 2287;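 active = fluorescence ratio rising 3 SD or more over the vehicle control mean in both replicates, plus primary screen hit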;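 note: peak minus minimum thallium fluorescence divided by baseline after K/Tl stimulus; 0% = vehicle mean plus 3 SD and 100% = vehicle minus unstimulated blank difference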). The conditions noted are these: CHO-KCNQ2 cells, FluxOR thallium flux fluorescence; at 10 µM; active compounds read high.
For experiment [21] the target is unchanged. In words: potentiators of retigabine-insensitive KCNQ2 W236L, mechanism study for KCNQ2 potentiator project, cell-based, rat KCNQ2 W236L, CHO, automated patch clamp (AID 2558;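 active = current increase at least 3 SD of the untreated controls above them in both duplicate recordings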). The conditions noted are these: at 25 µM; outcome: automated patch clamp current. A general note: Patch clamp records ionic current or voltage across a cell membrane.
Experiment [22] is described as follows: thallium flux activation in parental CHO cells, counter-screen for KCNQ1 potentiator project (AID 493006;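 active = duplicate-averaged activation above buffer control mean plus 5 SD of those controls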;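 note: fluorescence ratio of max minus min over baseline after K+ and Tl+ depolarization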). Particulars: parental CHO-K1 cells, FluxOR thallium flux, at 10 µM; active compounds read high. (Counterscreens check selectivity or assay interference.)
Experiment [23] addresses Potassium voltage-gated channel subfamily KQT member 1 (Homo sapiens) (UniProt P51787). Nature of the experiment: KCNQ1 potassium channel potentiators, confirmation, FluxOR thallium flux, CHO cells, duplicates (AID 493007;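 active = potentiation averaged over duplicate wells exceeding buffer-only control mean by more than 3 SD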;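 note: 0% = buffer-only wells and 100% = R-L3 activator control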). Particulars: KCNQ1 cell line, FluxOR thallium flux fluorescence, at 10 µM; active compounds read high, % of reference activator effect, buffer zero.
For experiment [24], the target named is Potassium voltage-gated channel subfamily KQT member 2 (Rattus norvegicus) (UniProt O88943). Nature of the experiment: rat KCNQ2 channel potentiation, selectivity assay for KCNQ1 potentiator project, KCNQ2-CHO-K1 cells (AID 493009;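 active = mean duplicate potentiation above the buffer control mean plus 5 SD of buffer wells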;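 note: assay conditions were tuned for KCNQ1 rather than KCNQ2 modulators; signal is max minus min fluorescence divided by baseline after thallium stimulus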). The conditions noted are these: FluxOR thallium flux fluorescence, at 10 µM; active compounds read high, scaled: buffer 0, activator control 100.

For experiment [25], the target named is Potassium voltage-gated channel subfamily KQT member 1 (Homo sapiens) (UniProt P51787). In words: KCNQ1 channel current potentiators, confirmation, orthogonal assay for KCNQ1 potentiator project, IonWorks patch clamp, KCNQ1-CHO cells (AID 493184;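 active = current rise at least 3 SD above the untreated control mean in each of two repeat wells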). Particulars: automated patch clamp current, at 10 µM; active compounds read high.

Values without a mark were called inactive. For part of these data: Entries with a potency or affinity are not part of this list. The list shows a part of the results. Active and inactive are the calls of the source.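 Rule for the calls, unless noted: active = primary screen hit whose calcium fluorescence ratio, in both repeats, exceeds the weak agonist control mean by 3 SD; inactive = the rest.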

Short transient receptor potential channel 6 (Mus musculus), sequence (Q61143 whole entry, looked up): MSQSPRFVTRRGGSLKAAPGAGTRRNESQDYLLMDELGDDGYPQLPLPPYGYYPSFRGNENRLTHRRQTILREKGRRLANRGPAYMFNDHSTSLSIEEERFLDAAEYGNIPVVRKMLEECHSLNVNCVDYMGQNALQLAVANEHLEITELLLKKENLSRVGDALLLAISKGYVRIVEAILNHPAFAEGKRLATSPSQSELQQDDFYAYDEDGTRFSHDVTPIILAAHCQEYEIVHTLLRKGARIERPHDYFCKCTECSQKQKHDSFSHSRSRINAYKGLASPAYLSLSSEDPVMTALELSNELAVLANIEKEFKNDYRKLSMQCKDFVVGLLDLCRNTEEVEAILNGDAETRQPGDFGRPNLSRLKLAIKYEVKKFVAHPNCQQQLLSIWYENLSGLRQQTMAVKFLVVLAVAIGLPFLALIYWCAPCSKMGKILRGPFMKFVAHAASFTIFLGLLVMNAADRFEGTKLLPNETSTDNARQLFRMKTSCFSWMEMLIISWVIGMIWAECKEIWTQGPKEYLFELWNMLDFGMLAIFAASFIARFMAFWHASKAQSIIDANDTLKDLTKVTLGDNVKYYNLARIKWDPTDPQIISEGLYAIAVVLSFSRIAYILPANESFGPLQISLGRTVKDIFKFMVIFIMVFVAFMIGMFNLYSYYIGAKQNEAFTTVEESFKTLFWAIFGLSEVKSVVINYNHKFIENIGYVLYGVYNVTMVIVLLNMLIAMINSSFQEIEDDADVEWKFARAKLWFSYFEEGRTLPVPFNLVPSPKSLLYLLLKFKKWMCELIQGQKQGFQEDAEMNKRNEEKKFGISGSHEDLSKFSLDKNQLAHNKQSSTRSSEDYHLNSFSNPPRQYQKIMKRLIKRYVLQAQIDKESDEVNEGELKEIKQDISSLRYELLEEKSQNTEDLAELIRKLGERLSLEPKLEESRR
Potassium voltage-gated channel subfamily KQT member 1 (Homo sapiens), sequence (P51787 whole entry, looked up): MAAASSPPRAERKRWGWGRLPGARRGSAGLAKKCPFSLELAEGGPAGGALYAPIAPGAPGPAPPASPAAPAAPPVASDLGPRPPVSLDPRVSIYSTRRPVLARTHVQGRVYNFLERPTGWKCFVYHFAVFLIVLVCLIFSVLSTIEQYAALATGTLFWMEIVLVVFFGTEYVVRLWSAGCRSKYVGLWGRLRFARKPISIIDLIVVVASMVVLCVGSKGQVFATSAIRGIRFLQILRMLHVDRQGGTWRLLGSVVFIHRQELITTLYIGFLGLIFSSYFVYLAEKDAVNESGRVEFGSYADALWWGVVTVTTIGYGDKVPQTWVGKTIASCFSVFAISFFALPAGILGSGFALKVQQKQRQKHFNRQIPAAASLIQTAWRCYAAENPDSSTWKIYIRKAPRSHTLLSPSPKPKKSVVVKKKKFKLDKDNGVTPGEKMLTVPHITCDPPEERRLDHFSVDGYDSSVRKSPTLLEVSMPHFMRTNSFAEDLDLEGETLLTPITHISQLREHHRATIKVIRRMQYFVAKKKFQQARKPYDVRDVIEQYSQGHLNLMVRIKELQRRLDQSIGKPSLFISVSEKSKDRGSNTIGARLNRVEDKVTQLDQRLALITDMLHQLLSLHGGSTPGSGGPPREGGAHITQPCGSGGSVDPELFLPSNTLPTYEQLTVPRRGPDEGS
Short transient receptor potential channel 4 (Mus musculus), sequence (Q9QUQ5 whole entry, looked up): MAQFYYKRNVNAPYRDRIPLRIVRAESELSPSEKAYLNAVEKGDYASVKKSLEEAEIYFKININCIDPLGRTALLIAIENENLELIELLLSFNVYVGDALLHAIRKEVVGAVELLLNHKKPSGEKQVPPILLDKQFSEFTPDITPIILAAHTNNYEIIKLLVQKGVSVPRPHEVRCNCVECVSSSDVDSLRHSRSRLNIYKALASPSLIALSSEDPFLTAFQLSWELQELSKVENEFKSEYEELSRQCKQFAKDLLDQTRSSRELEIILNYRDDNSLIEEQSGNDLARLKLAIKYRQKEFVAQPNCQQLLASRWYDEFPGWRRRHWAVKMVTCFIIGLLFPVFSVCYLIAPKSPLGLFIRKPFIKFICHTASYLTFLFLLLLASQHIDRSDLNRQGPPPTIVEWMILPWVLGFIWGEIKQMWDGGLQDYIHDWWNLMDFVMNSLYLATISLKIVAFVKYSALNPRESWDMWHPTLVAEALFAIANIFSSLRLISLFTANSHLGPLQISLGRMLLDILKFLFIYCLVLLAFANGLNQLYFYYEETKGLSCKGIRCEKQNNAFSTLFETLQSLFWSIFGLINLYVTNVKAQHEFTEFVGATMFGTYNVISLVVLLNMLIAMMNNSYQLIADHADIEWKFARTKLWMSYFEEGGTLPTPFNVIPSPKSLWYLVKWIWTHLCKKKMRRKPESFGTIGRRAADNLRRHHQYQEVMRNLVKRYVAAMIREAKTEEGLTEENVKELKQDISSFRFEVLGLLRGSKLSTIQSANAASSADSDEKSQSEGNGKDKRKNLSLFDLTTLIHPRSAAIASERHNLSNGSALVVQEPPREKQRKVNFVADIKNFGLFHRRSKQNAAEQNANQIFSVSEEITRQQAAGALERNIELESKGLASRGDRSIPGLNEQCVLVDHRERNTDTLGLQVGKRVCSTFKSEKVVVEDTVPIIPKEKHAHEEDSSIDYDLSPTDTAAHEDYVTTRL

On to `CCN1CCN(c2ccc(S(=O)(=O)N3CCCCC3)cc2NC(=O)c2cc3ccccc3o2)CC1`, for which the outcome in [1], in [2], in experiment [3], in experiment [5], in experiment [6] and in experiment [7] was inactive. In addition, the result in experiment [8], in [9], in experiment [10], in experiment [11], in experiment [12] and in experiment [13] was inactive. Moreover, the outcome in [14], in experiment [16] and in experiment [17] was inactive. Also, the values for the potentiation in experiment [4] and in [15] were 27% (active) and 24.6% (active), respectively.
Take `O=c1c2cc(Br)ccc2nc(-c2cccc(Cl)c2)n1O`: the activity increase over 3SD of controls in [18] was -14.4%. Besides, the activation over 3SD threshold in experiment [19] was 68.1% (active). For the same compound, the potentiation, less the hit threshold in experiment [20] is 84.4% (active). Further, the activation in [1] was 223% (active); in experiment [11] it was 38.5% (active); in [13], 63.4% (active); in experiment [16], 20.3% (active); in [22], 803% (active). Further, the outcome in experiment [2], in [3], in experiment [4], in [21], in experiment [5] and in [6] was inactive. The outcome in experiment [8], in [9], in [10], in [12], in [14] and in [15] was inactive. In addition, the outcome in experiment [17] and in experiment [25] was inactive. The potentiation in experiment [23] was 257% (active); in experiment [24], 703% (active).
`Cc1ccccc1-c1n[nH]c(=S)n1Cc1ccccc1`: the result in experiment [1], in experiment [2], in experiment [3], in [4], in [5] and in [6] was inactive. Also, the result in experiment [7], in experiment [8], in [9], in experiment [10], in experiment [11] and in [12] was inactive. The result in [13], in experiment [14], in experiment [15], in [16] and in experiment [17] was inactive.
Regarding `COc1ccc(CCNCC(O)COc2ccc(OC)cc2C(C)(C)C)cc1` (stereo unspecified), the outcome in [1], in [2], in [3], in [4], in [5] and in [6] was inactive. The outcome in experiment [7], in [8], in experiment [9], in experiment [10], in [11] and in experiment [12] was inactive. For the same compound, the result in [13], in [14], in experiment [15], in experiment [16] and in [17] was inactive.
As for `Cc1cc(N2CCCCC2)nc(NCc2ccccc2)n1`, the activation is 66% (active) in [1], 68.5% (active) in experiment [11], 19.4% (active) in [13] and 29.5% (active) in experiment [16]. For the same compound, the result in experiment [2], in experiment [3], in experiment [4], in experiment [5], in [6] and in [7] was inactive. Further, the result in experiment [8], in experiment [9], in [10], in experiment [12], in experiment [14] and in [15] was inactive. The result in [17] was inactive.
Consider `COc1ccc2sc(N(CCCN(C)C)C(=O)c3ccc(S(=O)(=O)N4CCCc5ccccc54)cc3)nc2c1`, for which the outcome in experiment [1], in [2], in experiment [3], in experiment [5], in experiment [6] and in [7] was inactive. Moreover, the result in [8], in [9], in experiment [10], in experiment [11], in experiment [12] and in experiment [13] was inactive. Moreover, the result in experiment [14], in experiment [16] and in experiment [17] was inactive. The potentiation is 28% (active) in experiment [4] and 80% (active) in [15].
For the compound `CCCCCOc1ccc2oc(=O)c3c(c2c1)CCCN3C(=O)CN1CCCC(C(=O)OCC)C1` (stereo unspecified), the result in [1], in experiment [2], in experiment [3], in [4], in experiment [5] and in experiment [6] was inactive. Also, the result in experiment [7], in [8], in [9], in [10], in experiment [11] and in experiment [12] was inactive. Moreover, the outcome in experiment [13], in experiment [14], in [16] and in experiment [17] was inactive. Moreover, the potentiation in experiment [15] was 7.34% (active).

(Values after PubChem BioAssay.)
